Legend:
[1] = biological target: Protein kinase C gamma type (Homo sapiens) (UniProt P05129); settings: at 1 µM;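 further: each value is an averaged percent inhibition of the enzyme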
[2] = biological target: T1, Protein kinase C iota type (Homo sapiens) (UniProt P41743); settings: at 0.1 µM
T1 sequence (whole entry): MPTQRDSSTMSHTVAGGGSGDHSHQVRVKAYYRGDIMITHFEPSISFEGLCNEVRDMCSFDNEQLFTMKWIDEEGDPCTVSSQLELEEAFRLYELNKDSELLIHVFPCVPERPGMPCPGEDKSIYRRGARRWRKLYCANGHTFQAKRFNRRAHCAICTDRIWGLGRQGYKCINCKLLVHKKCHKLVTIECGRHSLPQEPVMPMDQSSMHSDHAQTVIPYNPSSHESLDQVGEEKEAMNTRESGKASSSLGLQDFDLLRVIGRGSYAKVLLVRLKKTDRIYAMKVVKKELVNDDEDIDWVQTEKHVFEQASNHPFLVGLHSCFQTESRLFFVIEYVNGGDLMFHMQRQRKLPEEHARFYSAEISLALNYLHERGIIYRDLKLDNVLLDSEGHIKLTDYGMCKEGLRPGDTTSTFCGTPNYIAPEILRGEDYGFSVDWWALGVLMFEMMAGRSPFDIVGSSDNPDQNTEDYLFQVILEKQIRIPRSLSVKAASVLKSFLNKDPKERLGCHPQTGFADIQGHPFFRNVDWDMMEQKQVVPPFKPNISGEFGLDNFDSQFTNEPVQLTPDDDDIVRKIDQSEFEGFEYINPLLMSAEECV

[3] = biological target: T1, Protein kinase C iota type (Homo sapiens); settings: at 1 µM
[4] = biological target: Protein kinase C theta type (Homo sapiens) (UniProt Q04759); settings: at 0.1 µM
Protein kinase C theta type (Homo sapiens), sequence (Q04759 whole entry, looked up): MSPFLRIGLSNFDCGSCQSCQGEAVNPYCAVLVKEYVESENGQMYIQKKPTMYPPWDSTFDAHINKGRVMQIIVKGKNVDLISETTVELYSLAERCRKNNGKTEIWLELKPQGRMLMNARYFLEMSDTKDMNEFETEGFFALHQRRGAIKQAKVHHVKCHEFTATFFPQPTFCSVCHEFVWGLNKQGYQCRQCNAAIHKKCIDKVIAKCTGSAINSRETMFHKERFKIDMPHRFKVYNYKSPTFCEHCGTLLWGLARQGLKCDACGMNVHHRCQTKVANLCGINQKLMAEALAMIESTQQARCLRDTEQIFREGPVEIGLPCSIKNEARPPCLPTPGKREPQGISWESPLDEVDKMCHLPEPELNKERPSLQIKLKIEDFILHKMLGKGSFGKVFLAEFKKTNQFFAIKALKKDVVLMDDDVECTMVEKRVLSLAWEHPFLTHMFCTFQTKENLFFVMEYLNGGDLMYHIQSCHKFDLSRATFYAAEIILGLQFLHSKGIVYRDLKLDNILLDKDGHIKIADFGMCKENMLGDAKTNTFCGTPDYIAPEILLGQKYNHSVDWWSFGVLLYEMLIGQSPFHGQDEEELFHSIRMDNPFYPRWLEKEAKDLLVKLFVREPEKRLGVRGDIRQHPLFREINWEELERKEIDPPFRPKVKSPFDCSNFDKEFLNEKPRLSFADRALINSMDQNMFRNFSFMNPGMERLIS

[5] = biological target: Protein kinase C theta type (Homo sapiens) (UniProt Q04759); settings: at 1 µM
[6] = biological target: Protein kinase C beta type (Homo sapiens) (UniProt P05771); settings: at 0.1 µM
Protein kinase C beta type (Homo sapiens), sequence (P05771 2-671 limits assumed): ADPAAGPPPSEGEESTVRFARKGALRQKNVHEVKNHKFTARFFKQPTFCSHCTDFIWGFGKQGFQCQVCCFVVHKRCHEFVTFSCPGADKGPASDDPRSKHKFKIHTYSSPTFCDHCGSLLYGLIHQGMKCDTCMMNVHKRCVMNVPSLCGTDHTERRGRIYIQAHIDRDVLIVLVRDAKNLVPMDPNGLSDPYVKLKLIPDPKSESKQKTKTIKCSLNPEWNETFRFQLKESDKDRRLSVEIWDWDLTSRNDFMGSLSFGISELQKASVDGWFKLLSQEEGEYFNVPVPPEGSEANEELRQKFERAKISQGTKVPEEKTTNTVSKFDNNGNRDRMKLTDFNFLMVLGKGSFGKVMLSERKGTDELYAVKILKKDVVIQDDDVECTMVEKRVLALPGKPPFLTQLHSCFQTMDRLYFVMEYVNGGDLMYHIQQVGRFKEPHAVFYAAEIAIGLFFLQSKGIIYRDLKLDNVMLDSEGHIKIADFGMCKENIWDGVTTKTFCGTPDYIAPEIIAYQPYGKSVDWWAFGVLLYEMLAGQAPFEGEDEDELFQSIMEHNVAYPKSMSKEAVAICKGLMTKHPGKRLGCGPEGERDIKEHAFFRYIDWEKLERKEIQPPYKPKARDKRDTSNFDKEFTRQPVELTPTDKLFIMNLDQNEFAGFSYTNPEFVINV

[7] = biological target: Protein kinase C beta type (Homo sapiens) (UniProt P05771); settings: at 1 µM
[8] = biological target: T2, Serine/threonine-protein kinase D1 (Homo sapiens) (UniProt Q15139); settings: at 0.1 µM
T2 sequence (whole entry): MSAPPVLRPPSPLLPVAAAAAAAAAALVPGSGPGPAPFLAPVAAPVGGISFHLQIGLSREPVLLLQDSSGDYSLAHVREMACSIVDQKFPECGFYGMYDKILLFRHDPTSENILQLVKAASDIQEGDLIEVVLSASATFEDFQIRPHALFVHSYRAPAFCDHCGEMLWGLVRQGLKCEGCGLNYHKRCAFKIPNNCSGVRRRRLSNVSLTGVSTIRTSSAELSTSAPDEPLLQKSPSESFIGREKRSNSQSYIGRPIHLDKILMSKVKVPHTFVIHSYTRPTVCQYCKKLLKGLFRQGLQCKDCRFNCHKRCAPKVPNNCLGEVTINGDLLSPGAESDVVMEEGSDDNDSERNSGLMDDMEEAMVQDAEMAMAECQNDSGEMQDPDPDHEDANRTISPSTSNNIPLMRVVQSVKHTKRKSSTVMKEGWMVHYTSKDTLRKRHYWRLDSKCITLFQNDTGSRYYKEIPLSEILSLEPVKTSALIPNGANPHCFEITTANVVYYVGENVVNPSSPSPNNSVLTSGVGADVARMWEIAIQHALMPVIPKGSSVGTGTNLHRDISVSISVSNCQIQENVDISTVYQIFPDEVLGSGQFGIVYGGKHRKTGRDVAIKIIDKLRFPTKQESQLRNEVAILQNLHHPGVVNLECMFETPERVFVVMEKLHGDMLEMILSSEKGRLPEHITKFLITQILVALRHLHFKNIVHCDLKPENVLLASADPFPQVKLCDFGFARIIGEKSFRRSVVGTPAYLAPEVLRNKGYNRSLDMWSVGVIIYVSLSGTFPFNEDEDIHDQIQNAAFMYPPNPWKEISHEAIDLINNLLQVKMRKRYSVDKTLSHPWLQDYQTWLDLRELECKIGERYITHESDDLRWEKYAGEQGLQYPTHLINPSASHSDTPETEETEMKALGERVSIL

[9] = biological target: T2, Serine/threonine-protein kinase D1 (Homo sapiens); settings: at 1 µM
[10] = biological target: T3, Serine/threonine-protein kinase D2 (Homo sapiens) (UniProt Q9BZL6); settings: at 0.1 µM
T3 sequence (whole entry): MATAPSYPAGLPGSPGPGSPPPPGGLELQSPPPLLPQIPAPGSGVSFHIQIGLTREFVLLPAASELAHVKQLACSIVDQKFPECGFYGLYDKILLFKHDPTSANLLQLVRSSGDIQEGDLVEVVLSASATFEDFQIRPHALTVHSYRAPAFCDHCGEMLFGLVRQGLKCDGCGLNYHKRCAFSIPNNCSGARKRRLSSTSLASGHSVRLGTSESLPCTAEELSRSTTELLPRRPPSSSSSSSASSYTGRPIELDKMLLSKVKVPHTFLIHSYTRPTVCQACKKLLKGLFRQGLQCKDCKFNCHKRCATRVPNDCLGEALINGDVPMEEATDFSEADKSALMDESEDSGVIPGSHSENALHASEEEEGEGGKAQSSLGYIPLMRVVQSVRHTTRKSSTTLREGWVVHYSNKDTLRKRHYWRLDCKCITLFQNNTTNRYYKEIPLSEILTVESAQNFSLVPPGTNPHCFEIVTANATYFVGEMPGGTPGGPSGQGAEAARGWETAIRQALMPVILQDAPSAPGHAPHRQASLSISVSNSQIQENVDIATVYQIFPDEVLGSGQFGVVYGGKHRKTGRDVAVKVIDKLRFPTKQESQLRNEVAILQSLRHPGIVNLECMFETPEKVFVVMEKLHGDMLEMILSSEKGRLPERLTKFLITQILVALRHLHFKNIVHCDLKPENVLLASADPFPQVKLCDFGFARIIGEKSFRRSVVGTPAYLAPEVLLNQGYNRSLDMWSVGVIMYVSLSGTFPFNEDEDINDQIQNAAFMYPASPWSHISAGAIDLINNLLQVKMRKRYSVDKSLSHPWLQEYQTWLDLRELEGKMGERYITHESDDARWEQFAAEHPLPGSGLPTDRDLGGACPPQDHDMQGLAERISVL

[11] = biological target: T3, Serine/threonine-protein kinase D2 (Homo sapiens); settings: at 1 µM
[12] = biological target: T4, Serine/threonine-protein kinase D3 (Homo sapiens) (UniProt O94806); settings: at 0.1 µM
T4 sequence (whole entry): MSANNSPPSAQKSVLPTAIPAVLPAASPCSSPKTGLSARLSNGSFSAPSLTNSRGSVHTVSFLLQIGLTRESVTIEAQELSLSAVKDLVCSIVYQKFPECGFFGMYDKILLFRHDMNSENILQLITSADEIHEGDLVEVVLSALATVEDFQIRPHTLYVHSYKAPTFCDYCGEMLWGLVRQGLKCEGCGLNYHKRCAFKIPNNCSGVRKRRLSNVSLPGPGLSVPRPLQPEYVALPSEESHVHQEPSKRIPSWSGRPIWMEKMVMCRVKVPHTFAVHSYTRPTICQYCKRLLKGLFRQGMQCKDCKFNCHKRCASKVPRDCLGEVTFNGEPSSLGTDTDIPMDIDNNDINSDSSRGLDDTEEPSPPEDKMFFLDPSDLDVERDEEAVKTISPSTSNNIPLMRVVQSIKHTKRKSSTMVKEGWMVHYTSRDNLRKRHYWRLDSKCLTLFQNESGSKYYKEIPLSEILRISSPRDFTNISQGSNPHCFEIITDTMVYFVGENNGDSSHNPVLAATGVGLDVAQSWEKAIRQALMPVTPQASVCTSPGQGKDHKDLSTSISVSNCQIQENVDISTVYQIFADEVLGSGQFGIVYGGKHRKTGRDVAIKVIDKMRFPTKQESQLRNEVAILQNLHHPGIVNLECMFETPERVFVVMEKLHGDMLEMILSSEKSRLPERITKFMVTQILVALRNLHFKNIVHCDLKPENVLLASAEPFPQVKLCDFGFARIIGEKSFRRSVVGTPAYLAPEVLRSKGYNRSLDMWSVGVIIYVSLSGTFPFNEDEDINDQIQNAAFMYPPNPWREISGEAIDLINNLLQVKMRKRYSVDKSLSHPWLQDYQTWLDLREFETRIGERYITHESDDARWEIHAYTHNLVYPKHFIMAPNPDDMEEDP

[13] = biological target: T4, Serine/threonine-protein kinase D3 (Homo sapiens); settings: at 1 µM
[14] = biological target: T5, cGMP-dependent protein kinase 1 (Homo sapiens) (UniProt Q13976); settings: at 0.1 µM
T5 sequence (whole entry): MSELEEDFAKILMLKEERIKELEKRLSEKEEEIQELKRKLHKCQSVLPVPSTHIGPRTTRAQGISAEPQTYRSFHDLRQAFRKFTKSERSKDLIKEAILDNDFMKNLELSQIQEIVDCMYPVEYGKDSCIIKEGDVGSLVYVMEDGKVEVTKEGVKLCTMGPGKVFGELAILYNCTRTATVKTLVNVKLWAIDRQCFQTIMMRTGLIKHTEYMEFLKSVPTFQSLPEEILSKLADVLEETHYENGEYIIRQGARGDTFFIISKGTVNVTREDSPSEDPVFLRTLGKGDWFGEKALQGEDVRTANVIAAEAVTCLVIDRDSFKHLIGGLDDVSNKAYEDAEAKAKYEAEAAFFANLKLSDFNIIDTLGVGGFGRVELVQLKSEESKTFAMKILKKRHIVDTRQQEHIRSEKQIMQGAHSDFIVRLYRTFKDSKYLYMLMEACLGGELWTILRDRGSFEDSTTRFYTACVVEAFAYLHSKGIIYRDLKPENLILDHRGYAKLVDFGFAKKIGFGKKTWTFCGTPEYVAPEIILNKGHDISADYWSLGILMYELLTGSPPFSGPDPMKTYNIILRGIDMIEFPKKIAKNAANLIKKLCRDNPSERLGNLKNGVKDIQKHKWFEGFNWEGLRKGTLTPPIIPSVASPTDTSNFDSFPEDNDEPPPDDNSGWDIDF

[15] = biological target: T5, cGMP-dependent protein kinase 1 (Homo sapiens); settings: at 1 µM
[16] = biological target: T6, cGMP-dependent protein kinase 2 (Homo sapiens) (UniProt Q13237); settings: at 0.1 µM
T6 sequence (whole entry): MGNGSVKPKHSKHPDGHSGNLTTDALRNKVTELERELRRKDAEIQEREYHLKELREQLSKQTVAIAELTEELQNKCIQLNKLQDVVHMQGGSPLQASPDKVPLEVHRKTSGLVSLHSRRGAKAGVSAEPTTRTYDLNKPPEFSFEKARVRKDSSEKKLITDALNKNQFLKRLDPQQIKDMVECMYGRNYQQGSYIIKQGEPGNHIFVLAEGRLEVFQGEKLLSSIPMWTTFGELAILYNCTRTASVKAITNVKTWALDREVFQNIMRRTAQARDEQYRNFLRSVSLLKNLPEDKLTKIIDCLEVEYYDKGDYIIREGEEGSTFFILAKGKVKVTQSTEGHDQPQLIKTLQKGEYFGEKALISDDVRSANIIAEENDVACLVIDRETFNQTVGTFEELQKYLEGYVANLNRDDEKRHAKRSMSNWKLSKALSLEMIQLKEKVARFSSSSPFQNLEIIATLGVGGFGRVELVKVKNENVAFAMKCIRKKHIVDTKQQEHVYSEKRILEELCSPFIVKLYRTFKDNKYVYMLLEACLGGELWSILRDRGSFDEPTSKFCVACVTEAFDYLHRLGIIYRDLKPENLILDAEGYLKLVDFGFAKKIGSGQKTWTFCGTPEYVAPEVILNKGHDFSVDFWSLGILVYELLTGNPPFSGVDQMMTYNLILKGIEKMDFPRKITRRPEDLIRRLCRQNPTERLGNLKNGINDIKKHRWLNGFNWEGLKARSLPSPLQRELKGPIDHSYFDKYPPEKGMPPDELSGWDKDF

[17] = biological target: T6, cGMP-dependent protein kinase 2 (Homo sapiens); settings: at 1 µM
[18] = biological target: T7, cAMP-dependent protein kinase catalytic subunit PRKX (Homo sapiens) (UniProt P51817); settings: at 0.1 µM
T7 sequence (whole entry): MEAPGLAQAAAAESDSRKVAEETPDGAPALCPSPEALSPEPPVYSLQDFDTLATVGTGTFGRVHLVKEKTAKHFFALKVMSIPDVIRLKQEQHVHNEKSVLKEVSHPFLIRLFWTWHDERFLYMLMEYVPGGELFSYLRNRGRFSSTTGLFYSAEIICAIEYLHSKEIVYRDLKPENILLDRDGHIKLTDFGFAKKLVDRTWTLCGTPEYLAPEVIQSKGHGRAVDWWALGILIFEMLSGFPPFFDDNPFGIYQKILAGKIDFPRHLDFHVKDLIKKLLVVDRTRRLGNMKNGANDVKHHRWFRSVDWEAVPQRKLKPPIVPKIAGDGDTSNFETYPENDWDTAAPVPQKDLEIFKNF

[19] = biological target: T7, cAMP-dependent protein kinase catalytic subunit PRKX (Homo sapiens); settings: at 1 µM
[20] = biological target: Rho-associated protein kinase 1 (Homo sapiens) (UniProt Q13464); settings: at 0.1 µM;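 further: values are mean percent inhibition of ROCK1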
Rho-associated protein kinase 1 (Homo sapiens), sequence (Q13464 2-1354 limits assumed): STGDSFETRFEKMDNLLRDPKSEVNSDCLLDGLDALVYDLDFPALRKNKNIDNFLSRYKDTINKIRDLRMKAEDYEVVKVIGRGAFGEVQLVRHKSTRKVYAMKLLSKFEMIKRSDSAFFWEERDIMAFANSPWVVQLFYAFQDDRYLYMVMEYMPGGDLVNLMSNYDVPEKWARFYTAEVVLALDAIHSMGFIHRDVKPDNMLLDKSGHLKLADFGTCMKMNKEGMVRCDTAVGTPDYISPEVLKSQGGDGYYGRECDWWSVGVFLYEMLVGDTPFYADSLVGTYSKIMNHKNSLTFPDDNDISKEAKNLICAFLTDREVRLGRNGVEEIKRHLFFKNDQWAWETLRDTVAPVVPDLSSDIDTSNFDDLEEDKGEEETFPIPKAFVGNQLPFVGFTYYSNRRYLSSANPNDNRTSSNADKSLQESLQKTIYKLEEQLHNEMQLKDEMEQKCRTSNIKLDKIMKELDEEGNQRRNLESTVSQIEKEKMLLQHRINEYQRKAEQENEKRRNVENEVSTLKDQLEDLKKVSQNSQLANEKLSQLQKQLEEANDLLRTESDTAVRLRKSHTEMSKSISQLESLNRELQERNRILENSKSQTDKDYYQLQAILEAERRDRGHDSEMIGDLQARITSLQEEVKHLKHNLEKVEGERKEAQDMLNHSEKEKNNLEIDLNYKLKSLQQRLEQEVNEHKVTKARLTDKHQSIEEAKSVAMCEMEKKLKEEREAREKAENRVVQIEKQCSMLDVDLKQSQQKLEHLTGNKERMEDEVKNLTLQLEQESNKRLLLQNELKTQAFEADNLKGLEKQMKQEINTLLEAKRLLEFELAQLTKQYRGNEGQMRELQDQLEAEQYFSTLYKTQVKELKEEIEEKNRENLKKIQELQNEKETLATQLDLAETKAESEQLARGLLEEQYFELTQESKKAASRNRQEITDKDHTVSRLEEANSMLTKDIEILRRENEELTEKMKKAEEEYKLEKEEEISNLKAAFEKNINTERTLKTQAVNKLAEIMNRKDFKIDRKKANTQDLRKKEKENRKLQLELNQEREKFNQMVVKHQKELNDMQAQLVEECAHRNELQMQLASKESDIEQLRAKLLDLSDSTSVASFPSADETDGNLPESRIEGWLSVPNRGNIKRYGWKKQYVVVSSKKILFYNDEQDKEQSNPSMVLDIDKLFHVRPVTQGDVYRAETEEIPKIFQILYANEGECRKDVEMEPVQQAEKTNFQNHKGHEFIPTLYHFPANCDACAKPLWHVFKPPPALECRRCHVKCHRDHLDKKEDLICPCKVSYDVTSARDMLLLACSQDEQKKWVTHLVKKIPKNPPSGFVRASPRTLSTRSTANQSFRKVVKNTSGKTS

Q: What does the source list for `COc1ccc2ncn(-c3cc(O[C@H](C)c4ccccc4Cl)c(C(N)=O)s3)c2c1`?
A: inhibition [1]: 2.27%; inhibition [2]: 4.03%; inhibition [3]: 3.88%; inhibition [4]: 2.43%; inhibition [5]: 2.69%; inhibition [6]: 1.24%; inhibition [7]: 2.97%; inhibition [8]: -0.01%; inhibition [9]: -0.79%; inhibition [10]: -0.02%; inhibition [11]: -2.98%; inhibition [12]: 0.19%; inhibition [13]: -0.76%; inhibition [14]: 3.47%; inhibition [15]: 3.01%; inhibition [16]: 3.48%; inhibition [17]: 4.43%; inhibition [18]: 4.11%; inhibition [19]: 1.58%; inhibition [20]: 1.76%

Source: ChEMBL document CHEMBL1961873, “Compounds: GSK PKIS; Assays: Nanosyn kinase panel” (2012)
